Sampled rows, rich in hits. Any-hit rate of the full collection: about 2.4%.
Pol eta inh – DNA polymerase eta (human) inhibition; recombinant Pol eta, fluorescent DNA replication assay; Potency, µM (doses to about 114 µM), for the others: at the top dose activity change, negative = inhibition, actives largely listed as inhibitors; 1.2% of 390,000 active; AID 588591; further: on the % scale 0 is the no-effect control and ±100 the full control effect
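Pol eta at 10 nM preincubated with compounds 15 min at room temperature; reaction started with fluorescent substrate (50 nM final) and read kinetically at 0 and 10 min.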
POLB inh – DNA polymerase beta (human) inhibition | Pol beta primer extension/strand displacement, fluorescence kinetic | Potency, µM (highest dose often 114 µM), without a hit: at the top dose activity change, negative = inhibition, actives largely listed as inhibitors | 1.3% of 340,000 active | AID 485314; further: on the % scale 0 is the no-effect control and ±100 the full control effect
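Homogeneous kinetic assay of primer extension and strand displacement by 10 nM Pol beta, preincubated 15 min at room temperature with compound before 50 nM substrate (final) was added. Read at 0 and 10 min; four-parameter Hill fit.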
FEN1 inh – inhibitors of human flap endonuclease 1; P39748; Potency, µM (titrated, usually from 114 µM), without a hit: at the highest dose activity change, negative = inhibition, hits mostly inhibitors; 0.35% of 390,000 active; Recombinant FEN1 flap cleavage, fluorescence, 15 min; further: on the % scale 0 is the no-effect control and ±100 the full control effect; nearly all actives have a fitted effect of over 65% in size
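In this screen, 50 nM flap DNA substrate was added to 10 nM FEN1 pretreated with compound for 15 min at room temperature; cleavage was followed with reads at 0 and 15 min, and Hill fitting gave concentration–response parameters.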
POLI inh – DNA polymerase iota (human) inhibition; Q9UNA4; Pol iota fluorescent replication assay, 10 min; Potency, µM (titrated, usually from 115 µM), for inactives: at the top dose activity, negative = inhibition, usual class: inhibitors; 1% of 390,000 active
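Fluorescent replication assay read twice, at 0 min and 10 min after adding 50 nM (final) substrate. Enzyme (10 nM) and compounds were first incubated 15 min at room temperature; enzyme-free buffer wells were negative controls.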
Pol kappa inh – blocks human DNA polymerase kappa activity | Q9UBT6 | purified Pol kappa, fluorescent DNA synthesis assay, 10 min | Potency, µM (doses to about 107 µM), inactives show at the highest dose activity, negative = inhibition, actives largely listed as inhibitors | 0.53% of 400,000 active | AID 588579; further: on the % scale 0 is the no-effect control and ±100 the full control effect
Target sequence (Q9UBT6 whole entry, looked up): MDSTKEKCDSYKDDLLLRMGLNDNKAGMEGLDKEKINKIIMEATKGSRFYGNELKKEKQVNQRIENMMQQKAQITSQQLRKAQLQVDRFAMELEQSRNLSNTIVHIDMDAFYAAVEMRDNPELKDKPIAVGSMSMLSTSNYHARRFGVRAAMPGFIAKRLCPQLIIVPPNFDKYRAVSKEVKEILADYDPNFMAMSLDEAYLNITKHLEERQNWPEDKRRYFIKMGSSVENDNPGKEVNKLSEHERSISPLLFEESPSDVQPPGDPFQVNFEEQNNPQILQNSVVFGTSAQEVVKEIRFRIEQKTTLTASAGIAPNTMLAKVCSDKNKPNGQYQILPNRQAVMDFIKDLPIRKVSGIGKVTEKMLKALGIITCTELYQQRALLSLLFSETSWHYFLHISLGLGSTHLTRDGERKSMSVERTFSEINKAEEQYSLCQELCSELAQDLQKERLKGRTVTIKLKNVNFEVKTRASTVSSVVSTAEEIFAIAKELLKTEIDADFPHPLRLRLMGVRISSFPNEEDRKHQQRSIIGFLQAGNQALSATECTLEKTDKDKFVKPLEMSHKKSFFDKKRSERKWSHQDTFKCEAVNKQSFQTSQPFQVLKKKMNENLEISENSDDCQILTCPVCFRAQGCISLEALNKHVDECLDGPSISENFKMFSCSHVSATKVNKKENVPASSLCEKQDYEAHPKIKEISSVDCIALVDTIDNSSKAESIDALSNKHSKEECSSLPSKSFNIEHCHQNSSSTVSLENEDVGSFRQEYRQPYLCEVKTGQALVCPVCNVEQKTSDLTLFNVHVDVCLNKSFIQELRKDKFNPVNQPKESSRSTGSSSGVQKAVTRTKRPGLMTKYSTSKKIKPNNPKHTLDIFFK
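Fluorescent qHTS in 1536-well format: enzyme (10 nM) and compound sat 15 min at room temperature before 50 nM substrate (final) was added. Signal taken at 0 and 10 min; no-enzyme buffer wells were negative controls.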
WRN helicase inh – WRN helicase (human) inhibition. Q14191. WRN helicase unwinding, fluorescent forked duplex, kinetic. Potency, µM (titrated, usually from 114 µM), for the others: at the highest dose activity change, negative = inhibition, usual class: inhibitors. 0.46% of 360,000 active. AID 651768; further: on the % scale 0 is the no-effect control and ±100 the full control effect; nearly all actives have a fitted effect of over 55% in size
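Primary qHTS, 1536-well format. 20 nM WRN + compound, 15 min RT; start with 100 nM forked fluorophore/quencher duplex, 2 mM ATP (final); kinetic read ex 525/em 598 nm.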
* hit, by the source's call; ? = inconclusive; . = no result shown; [ ] = remark or other dose. The call rests on the fitted dose curve; in most records, active means well fitted curve in the direction sought with a large enough effect; inconclusive means small, poorly fitted or top-dose-only effect, or another doubt; inactive means no such curve, though single readings can be large; an effect the other way counts as inactive or inconclusive. Potency means the concentration at half of the fitted maximal effect.

SMILES	Pol eta inh	POLB inh	FEN1 inh	POLI inh	Pol kappa inh	WRN helicase inh
COc1cc(/C=C2/C=Cc3ccccc32)ccc1N(C)C	.	.	-25.6%	70.8µM*	?	.
Cc1cccc2c(N)c3c(nc12)CCCC3 (tested in a mixture with another compound)	-17.9%	4.7%	?	45.6%	3.9%	12.7%
CC(=C/c1ccco1)/C=N/NC(=O)c1ccncc1	-22.9%	1.7%	5.4%	25.6%	-15.4%	-3.8%
Cc1cccc(NC(=O)CSc2nc(-c3cccs3)nc3cc(=O)[nH]n23)c1	-7.9%	?	-15.4%	?	-30.9%	.
Cc1oc(C)c2c(=O)ccc3c(c12)OC(N)=C(C#N)C3c1ccccc1 (stereo not drawn)	?	?	-5.0%	?	-26.5%	?
Cc1cccc(C)c1NC(=O)CSc1nnc(-c2ccco2)c(-c2ccco2)n1	3.55µM*	3.16µM*	79.4µM*	?	28.2µM*	35.5µM*
COc1ccc(N2CCN(C(c3ccccc3)c3sc4nc(-c5ccco5)nn4c3O)CC2)cc1 (stereo not drawn)	-4.6%	-2.1%	7.4%	-22.9%	-10.2%[60.1 µM]	.
Cc1c(C(=O)NNC(=O)c2csc(N3CCOCC3)n2)oc2ccc(Br)cc12	25.1µM*	.	.	.	.	-5.9%
COc1cc(/C=N/N2C(=O)CSC2=S)ccc1O	-9.1%	-4.7%	?	12.6µM*	79.4µM*	?
COc1cc(OC)c(C(=O)C=Cc2ccc(OC)c(OC)c2)c(OC)c1	-9.2%	.	0.1%	-20.5%	-18.1%	-10.4%
CCC(C)C(N)C(=O)O (stereo not drawn)	.	.	.	.	0.4%[19.4 µM]	.
Cc1cc(=O)oc2cc(OCC(=O)c3ccc4c(c3)NC(=O)CO4)ccc12	?	?	-29.7%	3.16µM*	-14.8%	?
Cc1ccc(NC(=O)CSc2nc(-c3ccco3)nc3cc(=O)[nH]n23)cc1C	?	39.8µM*	0.7%	?	?	.
O=C(O)[C@H]1CN(CCCP(=O)(O)O)CCN1	.	.	.	.	-8.8%[19.4 µM]	.
COc1ccc(C(c2c(C)[nH][nH]c2=O)c2c(C)[nH][nH]c2=O)cc1Br	-11.8%	13.8%	-12.4%	?	-3.8%	-14.8%
CC(=O)[C@@H]1[C@@H]2C(=O)N(Cc3ccccc3)C(=O)[C@@H]2C2c3ccccc3C=CN21 (stereo partly drawn)	?	22.6%	-14.3%	?	0.1%	-5.9%
CCOC(=O)c1sc(NC(=O)C2CC=CCC2C(=O)O)nc1C (stereo not drawn)	79.4µM*	44.7µM*	-15.0%	?	-5.8%	-15.7%[57.1 µM]
N=C1C(c2nc3ccccc3s2)=C(O)CN1NC(=O)c1ccco1	-4.0%	25.1µM*	-7.5%	?	-34.6%	-13.9%
O=C(Nc1cccc([N+](=O)[O-])c1)c1cnccn1	11.2µM*	39.8µM*	0.7%	-47.3%	?	-31.3%[57.1 µM]
Cc1cccc(NC2=NCC(=O)N2Cc2cccs2)c1	-0.5%	-16.4%	-2.0%	34.4%	-11.9%	50.1µM*
CS(=O)(=O)N1CCC2(CC1)CN(Cc1nccs1)C2	.	.	.	.	-1.7%[60.1 µM]	.
COc1cc2c(cc1OC)C1O[C@](c3ccsc3)(C2)Oc2cc(-c3ccccc3)oc(=O)c21	.	12.6µM*	.	.	.	.
CCOC(=O)c1cc(NC(=O)/C=C\C(=O)O)ccc1Cl	-12.6%	0.1%	10.0%	77.9%	5.7%	4.2%
Cc1cnc(C(=O)OCC(=O)Nc2sc3c(c2C#N)CCC3)cn1	22.4µM*	.	-4.3%	?	-24.0%	?
O=C(O)c1cccc(-n2c(O)c(C=C3N=c4ccccc4=N3)sc2=S)c1	?	10.4%	-15.8%	-12.9%	-6.7%	-20.1%
SMILES	Pol eta inh	POLB inh	FEN1 inh	POLI inh	Pol kappa inh	WRN helicase inh
COc1ccc(OC)c(/C=C2\Oc3cc(OCC(=O)N4CCC[C@H]4C(=O)O)ccc3C2=O)c1	-15.9%	-0.6%	?	?	-6.7%	-20.5%
COc1ccc(-c2cc(C(F)(F)F)n3nc(C(=O)NCc4ccco4)cc3n2)cc1	-9.3%	3.5%	-4.6%	-1.9%	-12.6%	-24.1%
Cc1ccc(CN(Cc2cccn2-c2nnc(N3CCCC3=O)s2)C(=O)Nc2ccccc2Cl)cc1	-7.8%	2.0%	2.3%	4.1%	-2.2%	.
COc1ccc(/C=N/Nc2nn3cnnc3c3ccccc23)cc1	?	1.78µM*	?	127.8%	-25.1%	?
Cc1cc(/C=C2\SC(=S)NC2=O)c(C)n1-c1ccccc1	50.1µM*	?	-7.7%	?	?	-29.5%
CCN(CC)C(=O)C1=C(C)NC(=O)NC1c1c(F)cccc1Cl (stereo not drawn)	6.1%	89.1µM*	-2.4%	11.8%	-15.4%	0.2%
O=C1c2ccccc2C(=O)c2c([N+](=O)[O-])ccc(O)c21	31.6µM*	?	?	50.1µM*	-36.3%	?
O=Nc1c(O)[nH]c2c(Cl)c(Cl)ccc12	.	.	.	.	-7.4%[12 µM]	.
O=C(/C=C/c1ccco1)N(Cc1ccccc1F)C1CCS(=O)(=O)C1 (stereo not drawn)	?	?	9.9%	50.1µM*	-22.2%	-10.8%[11.6 µM]
COc1ccc(-c2cc(=O)c3c(O)c(OC)c(O[C@@H]4OC(COC5OC(C)C(O)C(O)[C@@H]5O)C(O)C(O)C4O)cc3o2)cc1 (stereo partly drawn)	.	.	.	.	-9.7%[60.1 µM]	.
NC(=NC1C2CC3CC(C2)CC1C3)Nc1ccc(I)cc1 (stereo not drawn)	.	.	.	.	6.2%[19.4 µM]	.
COc1ccc(Cl)cc1NC(=O)c1c(NCc2cccs2)sc2c1CCCC2	50.1µM*	?	11.0%	-8.2%	-9.1%[60.1 µM]	.
O=C(Nc1ccc(S(=O)(=O)Nc2ncccn2)cc1)C1=COCCO1	?	.	-3.1%	50.1µM*	-25.0%	-32.5%
CCOC(=O)/C=C(\C)Sc1cc(=O)oc2ccccc12	1.4%	33.4%	-19.3%	19.4%	-10.2%	-6.5%
COc1ccccc1NS(=O)(=O)c1cccc(C(=O)N/N=C/c2ccc(NC(C)=O)cc2)c1	-14.9%	?	-7.6%	50.1µM*	-26.2%	-9.6%
COc1ccc(C=NNC(=O)CCCCC(=O)NN=Cc2ccc(OC)cc2)cc1	-21.3%	.	-0.6%	12.5%	2.1%	9.0%
Cc1c(C(=O)O)cccc1-c1ccc(/C=C2/NC(=O)N(c3ccccc3)C2=O)o1	22.4µM*	17.8µM*	3.3%	?	?	-19.0%
CC1=Nc2cc(C(=O)O)ccc2Sc2ccc(Br)cc21	50.1µM*	0.7%	-1.8%	?	?	-8.0%[57.1 µM]

Bioassay records deposited in PubChem by National Center for Advancing Translational Sciences (NCATS).
